Experimental data reported in PubChem BioAssay (NCATS).
“And” between values parts separate entries of the source, which are not always exact repeats. Equal entries are not always repeated. Inconclusive results are not listed. A number with no mark means an inactive call. Calls follow the shape of the dose curve; as a rule, active = well fitted curve in either direction with a large enough effect (not every such curve was filed as active); inconclusive = small, poorly fitted or top-dose-only effect, or another doubt; inactive = flat fitted curve, though single readings scatter.

Experiment: NFAT Signaling Pathway (AID 444);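 also: carbachol stimulus at about its EC50 of 1 µM final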
Details: Jurkat NFAT-bla M1, carbachol, beta-lactamase ratio, 5 h; at 38 µM (top of the series)
Outline: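 Jurkat cells carrying an NFAT-driven β-lactamase reporter and co-transfected muscarinic M1 receptor were treated with compound plus carbachol (1 uM final, an EC50 level) for 5 h at 37 °C. CCF4 loading followed for 1 h at RT; 460/530 nm ratio gave %activity.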
% is scaled to controls: 0 for no effect and ±100 for the full control effect.

Question: With `NC(N)=NC(=O)c1nc(Cl)c(N)nc1N` as the compound, how does the activity change, negative = inhibition read?
Answer: The activity change, negative = inhibition was -2.5%.

Question: For `N=c1nc(N2CCCCC2)cc(N)n1O`, which activity change, negative = inhibition is on record?
Answer: The activity change, negative = inhibition was 7.52%.

Question: For `NC[C@H](O)c1ccc(O)c(O)c1`, which activity change, negative = inhibition is on record?
Answer: Its activity change, negative = inhibition is -7.25% and 5.9%.

Question: Which activity change, negative = inhibition does the source give for `NNCCc1ccccc1` here?
Answer: The activity change, negative = inhibition was -17.1%.

Question: With `Clc1cccc(Cl)c1NC1=NCCN1` as the compound, how does the activity change, negative = inhibition read?
Answer: The activity change, negative = inhibition was -5.97%.

Question: With `Nc1ccc(S(=O)(=O)Nc2ccnn2-c2ccccc2)cc1` as the compound, how does the activity change, negative = inhibition read?
Answer: Its activity change, negative = inhibition is 1.19%.

Question: For `Cc1cnc(NC(=O)C2=C(O)c3ccccc3S(=O)(=O)N2C)s1`, which activity change, negative = inhibition is on record?
Answer: Its activity change, negative = inhibition is 11.3%.

Question: Which activity change, negative = inhibition does the source give for `CC(=O)Oc1ccccc1C(=O)O` here?
Answer: The activity change, negative = inhibition was 2.25%.

Question: With `O=c1n(CCCN2CCN(c3cccc(Cl)c3)CC2)nc2ccccn12` as the compound, how does the activity change, negative = inhibition read?
Answer: The activity change, negative = inhibition was -3.74%.

Question: For `NCCc1ccc(O)c(O)c1`, which activity change, negative = inhibition is on record?
Answer: The activity change, negative = inhibition was 11.4%.

Question: For `Nc1nc2ccc(OC(F)(F)F)cc2s1`, which activity change, negative = inhibition is on record?
Answer: The activity change, negative = inhibition was 13.4%.

Question: For `Cn1cnc([N+](=O)[O-])c1Sc1ncnc2nc[nH]c12`, which activity change, negative = inhibition is on record?
Answer: The activity change, negative = inhibition was 19.1%.

Question: With `O=NN(CCCl)C(=O)NCCCl` as the compound, how does the activity change, negative = inhibition read?
Answer: Its activity change, negative = inhibition is -7.61%.

Question: With `CNC[C@H](O)c1cccc(O)c1` as the compound, how does the activity change, negative = inhibition read?
Answer: Its activity change, negative = inhibition is -0.528%.

Question: Which activity change, negative = inhibition does the source give for `NS(=O)(=O)c1cc2c(cc1Cl)NC=NS2(=O)=O` here?
Answer: Its activity change, negative = inhibition is 8.02%.

Question: Which activity change, negative = inhibition does the source give for `CCCC(CCC)C(=O)O` here?
Answer: Its activity change, negative = inhibition is 4.56%.

Question: For `N[C@@H]1CONC1=O`, which activity change, negative = inhibition is on record?
Answer: The activity change, negative = inhibition was -6.1% and -4.54% and -4.29%.

Question: Which activity change, negative = inhibition does the source give for `Cc1oncc1C(=O)Nc1ccc(C(F)(F)F)cc1` here?
Answer: Its activity change, negative = inhibition is -5.42%.

Question: For `CCCCNc1cc(C(=O)O)cc(S(N)(=O)=O)c1Oc1ccccc1`, which activity change, negative = inhibition is on record?
Answer: Its activity change, negative = inhibition is 7.04%.

Question: With `O=c1[nH]cnc2[nH]ncc12` as the compound, how does the activity change, negative = inhibition read?
Answer: Its activity change, negative = inhibition is 5.26%.
